In article PMC7862700, “An all-to-all approach to the identification of sequence-specific readers for epigenetic DNA modifications on cytosine”:

Columns and labels:
Experiment in all cases: DAPPL (digital affinity profiling via proximity ligation, sequencing); 10 mM Tris-HCl pH 7.5, 50 mM NaCl, 1 mM DTT, 4% glycerol, room temperature, 30 min; GST-TFs on glutathione beads, 16-mer random dsDNA library, 0.1% formaldehyde crosslink after washing; high values mean tight binding
FLI1 = target: T1, FLI1 (Homo sapiens, UniProt Q01543 1-452); conditions: protein: recombinant; tags: N-terminal GST; dsDNA, one strand shown
T1 sequence: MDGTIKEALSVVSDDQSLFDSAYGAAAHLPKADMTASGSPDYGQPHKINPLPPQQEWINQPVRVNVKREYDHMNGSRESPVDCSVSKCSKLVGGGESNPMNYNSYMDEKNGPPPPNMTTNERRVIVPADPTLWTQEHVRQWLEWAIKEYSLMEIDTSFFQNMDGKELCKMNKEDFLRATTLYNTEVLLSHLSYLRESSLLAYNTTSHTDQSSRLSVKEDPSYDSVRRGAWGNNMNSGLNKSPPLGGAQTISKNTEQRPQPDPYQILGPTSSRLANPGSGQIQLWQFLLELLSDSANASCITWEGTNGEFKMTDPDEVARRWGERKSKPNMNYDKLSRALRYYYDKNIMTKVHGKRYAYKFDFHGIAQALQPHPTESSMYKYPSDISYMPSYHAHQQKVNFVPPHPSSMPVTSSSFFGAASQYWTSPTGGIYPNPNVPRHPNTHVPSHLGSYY
Method in brief: (§1)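 Sequencing on an Illumina NextSeq500 followed washing, crosslinking with 0.1% formaldehyde, proximity ligation (BsaI/T4 ligase, 1 h, 37 °C) and PCR amplification of pools that had been incubated for 30 min at room temperature with 200 nmole of a random double-stranded 16-mer DNA library in Tris/NaCl/DTT/glycerol buffer. Each pool held DNA-barcoded human transcription factors, expressed in yeast as GST fusions and captured on glutathione beads, plus a tag-only sample. Binding signal is a hexamer's read frequency for a factor divided by its frequency in the tag-only sample.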

ELK1 = target: T2, ELK1 (Homo sapiens, UniProt P19419 1-428); conditions: protein: recombinant; tags: N-terminal GST; dsDNA, one strand shown
T2 sequence: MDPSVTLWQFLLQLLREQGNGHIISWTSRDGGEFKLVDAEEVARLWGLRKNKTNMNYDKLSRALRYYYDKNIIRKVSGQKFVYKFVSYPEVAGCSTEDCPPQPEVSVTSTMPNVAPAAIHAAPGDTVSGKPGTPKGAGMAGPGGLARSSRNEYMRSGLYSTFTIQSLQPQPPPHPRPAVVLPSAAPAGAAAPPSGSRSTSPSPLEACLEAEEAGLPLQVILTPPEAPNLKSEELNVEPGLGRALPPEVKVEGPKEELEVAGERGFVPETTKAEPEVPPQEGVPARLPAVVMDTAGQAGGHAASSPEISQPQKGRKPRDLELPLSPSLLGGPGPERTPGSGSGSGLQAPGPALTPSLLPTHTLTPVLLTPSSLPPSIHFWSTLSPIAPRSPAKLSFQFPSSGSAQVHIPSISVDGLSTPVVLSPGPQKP
Method in brief: as §1

GABPA = target: T3, GABPA (Homo sapiens, UniProt Q06546 1-454); conditions: protein: recombinant; tags: N-terminal GST; dsDNA, one strand shown
T3 sequence: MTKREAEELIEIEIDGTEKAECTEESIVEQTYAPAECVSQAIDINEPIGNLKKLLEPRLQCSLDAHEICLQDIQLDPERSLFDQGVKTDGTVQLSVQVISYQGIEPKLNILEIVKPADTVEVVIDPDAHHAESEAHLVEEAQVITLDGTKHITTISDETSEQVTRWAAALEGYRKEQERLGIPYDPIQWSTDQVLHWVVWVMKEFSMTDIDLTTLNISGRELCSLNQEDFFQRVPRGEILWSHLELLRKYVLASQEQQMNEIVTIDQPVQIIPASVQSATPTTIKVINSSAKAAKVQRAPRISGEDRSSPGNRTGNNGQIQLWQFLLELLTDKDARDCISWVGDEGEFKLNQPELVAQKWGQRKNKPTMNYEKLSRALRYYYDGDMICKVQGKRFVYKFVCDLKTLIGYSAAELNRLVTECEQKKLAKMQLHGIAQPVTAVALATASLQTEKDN
Method in brief: as §1

ERG = target: T4, ERG (Homo sapiens, UniProt P11308 1-479); conditions: protein: recombinant; tags: N-terminal GST; dsDNA, one strand shown
T4 sequence: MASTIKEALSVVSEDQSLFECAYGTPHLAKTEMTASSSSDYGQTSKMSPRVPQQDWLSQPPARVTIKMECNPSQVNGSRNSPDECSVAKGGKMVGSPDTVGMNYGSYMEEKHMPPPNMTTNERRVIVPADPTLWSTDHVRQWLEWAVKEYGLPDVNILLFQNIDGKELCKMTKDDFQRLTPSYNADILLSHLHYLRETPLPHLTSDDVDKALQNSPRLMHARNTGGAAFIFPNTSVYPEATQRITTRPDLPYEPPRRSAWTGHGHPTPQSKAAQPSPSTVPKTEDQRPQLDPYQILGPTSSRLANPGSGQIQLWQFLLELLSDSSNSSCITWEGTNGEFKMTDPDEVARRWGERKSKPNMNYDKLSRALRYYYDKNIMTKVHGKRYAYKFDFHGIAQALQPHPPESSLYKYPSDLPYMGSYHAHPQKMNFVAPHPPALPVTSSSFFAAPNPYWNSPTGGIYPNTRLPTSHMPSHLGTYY
Method in brief: as §1

ELF1 = ELF1 (Homo sapiens, UniProt P32519 1-619); conditions: protein: recombinant; tags: N-terminal GST; dsDNA, one strand shown
Method in brief: as §1

EHF = target: T5, EHF (Homo sapiens, UniProt Q9NZC4 1-300); conditions: protein: recombinant; tags: N-terminal GST; dsDNA, one strand shown
T5 sequence: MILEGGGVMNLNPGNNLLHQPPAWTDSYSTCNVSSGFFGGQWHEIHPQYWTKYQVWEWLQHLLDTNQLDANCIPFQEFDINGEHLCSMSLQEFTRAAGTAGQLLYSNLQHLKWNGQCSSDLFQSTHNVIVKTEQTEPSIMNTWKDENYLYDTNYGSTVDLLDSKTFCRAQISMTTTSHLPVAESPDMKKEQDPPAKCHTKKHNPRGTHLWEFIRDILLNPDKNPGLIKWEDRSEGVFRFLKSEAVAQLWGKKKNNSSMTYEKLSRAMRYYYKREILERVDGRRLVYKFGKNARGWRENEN
Method in brief: as §1

SPI1 = SPI1 (Homo sapiens, UniProt P17947 1-270); conditions: protein: recombinant; tags: N-terminal GST; dsDNA, one strand shown
Method in brief: as §1

SPIB = SPIB (Homo sapiens, UniProt Q01892 1-262); conditions: protein: recombinant; tags: N-terminal GST; dsDNA, one strand shown
Method in brief: as §1

ELK3 = target: T6, ELK3 (Homo sapiens, UniProt P41970 1-407); conditions: protein: recombinant; tags: N-terminal GST; dsDNA, one strand shown
T6 sequence: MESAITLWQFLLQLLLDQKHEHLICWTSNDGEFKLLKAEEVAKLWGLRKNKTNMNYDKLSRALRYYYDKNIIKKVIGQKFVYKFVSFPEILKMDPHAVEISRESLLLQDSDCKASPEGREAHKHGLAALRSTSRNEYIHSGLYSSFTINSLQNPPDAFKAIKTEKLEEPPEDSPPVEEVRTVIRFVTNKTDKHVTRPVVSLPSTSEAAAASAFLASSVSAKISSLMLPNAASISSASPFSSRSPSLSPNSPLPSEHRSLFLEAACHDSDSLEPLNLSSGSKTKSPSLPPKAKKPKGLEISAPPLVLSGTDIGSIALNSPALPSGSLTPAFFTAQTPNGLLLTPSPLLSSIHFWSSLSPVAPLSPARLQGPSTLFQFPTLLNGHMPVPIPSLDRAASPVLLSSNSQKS
Method in brief: as §1

FEV = target: T7, FEV (Homo sapiens, UniProt Q99581 1-238); conditions: protein: recombinant; tags: N-terminal GST; dsDNA, one strand shown
T7 sequence: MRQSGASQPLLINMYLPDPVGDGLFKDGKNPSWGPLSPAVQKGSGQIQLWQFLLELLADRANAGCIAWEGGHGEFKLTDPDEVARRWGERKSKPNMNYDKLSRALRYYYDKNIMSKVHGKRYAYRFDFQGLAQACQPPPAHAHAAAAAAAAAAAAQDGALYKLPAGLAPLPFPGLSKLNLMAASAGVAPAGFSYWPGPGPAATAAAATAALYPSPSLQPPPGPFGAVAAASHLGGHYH
Method in brief: as §1

ETV5 = ETV5 (Homo sapiens, UniProt P41161 1-510); conditions: protein: recombinant; tags: N-terminal GST; dsDNA, one strand shown
Method in brief: as §1

HSF1 = HSF1 (Homo sapiens, UniProt Q00613 1-529); conditions: protein: recombinant; tags: N-terminal GST; chain copies: 3; dsDNA, one strand shown
Method in brief: as §1

SPIC = target: T8, SPIC (Homo sapiens, UniProt Q8N5J4 1-248); conditions: protein: recombinant; tags: N-terminal GST; dsDNA, one strand shown
T8 sequence: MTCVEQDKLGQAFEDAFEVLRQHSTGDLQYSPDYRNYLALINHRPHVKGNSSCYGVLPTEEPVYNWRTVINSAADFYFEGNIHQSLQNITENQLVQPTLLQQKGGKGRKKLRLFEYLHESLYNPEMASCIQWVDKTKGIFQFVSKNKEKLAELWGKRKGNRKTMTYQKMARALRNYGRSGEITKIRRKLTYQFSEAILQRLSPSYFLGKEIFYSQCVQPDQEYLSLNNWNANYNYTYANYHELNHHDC
Method in brief: as §1

ELF4 = ELF4 (Homo sapiens, UniProt Q99607 1-663); conditions: protein: recombinant; tags: N-terminal GST; dsDNA, one strand shown
Method in brief: as §1

ELK4 = target: T9, ELK4 (Homo sapiens, UniProt P28324-2 1-405); conditions: protein: recombinant; tags: N-terminal GST; dsDNA, one strand shown
T9 sequence: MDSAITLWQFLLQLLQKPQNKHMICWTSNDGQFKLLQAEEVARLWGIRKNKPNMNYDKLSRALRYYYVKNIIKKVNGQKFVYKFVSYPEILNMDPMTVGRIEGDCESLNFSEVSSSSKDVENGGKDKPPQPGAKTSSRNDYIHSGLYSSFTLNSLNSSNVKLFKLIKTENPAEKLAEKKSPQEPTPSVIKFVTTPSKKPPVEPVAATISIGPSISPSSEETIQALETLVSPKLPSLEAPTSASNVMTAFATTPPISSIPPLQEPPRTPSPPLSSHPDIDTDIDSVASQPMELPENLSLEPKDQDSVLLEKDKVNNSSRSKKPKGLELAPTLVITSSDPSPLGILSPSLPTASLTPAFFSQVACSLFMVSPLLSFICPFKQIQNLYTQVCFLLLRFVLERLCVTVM
Method in brief: as §1

ETV2 = target: T10, ETV2 (Homo sapiens, UniProt O00321 1-342); conditions: protein: recombinant; tags: N-terminal GST; dsDNA, one strand shown
T10 sequence: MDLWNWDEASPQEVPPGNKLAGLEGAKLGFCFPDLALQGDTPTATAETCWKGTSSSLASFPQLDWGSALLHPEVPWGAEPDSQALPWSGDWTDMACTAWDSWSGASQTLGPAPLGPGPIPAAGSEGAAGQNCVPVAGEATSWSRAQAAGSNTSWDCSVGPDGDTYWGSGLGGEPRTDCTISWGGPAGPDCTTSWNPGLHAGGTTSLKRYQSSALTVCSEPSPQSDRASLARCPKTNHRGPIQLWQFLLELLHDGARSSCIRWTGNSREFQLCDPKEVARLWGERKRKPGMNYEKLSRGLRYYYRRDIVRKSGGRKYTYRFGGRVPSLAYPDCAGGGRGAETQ
Method in brief: as §1

ELF3 = target: T11, ELF3 (Homo sapiens, UniProt P78545 1-371); conditions: protein: recombinant; tags: N-terminal GST; dsDNA, one strand shown
T11 sequence: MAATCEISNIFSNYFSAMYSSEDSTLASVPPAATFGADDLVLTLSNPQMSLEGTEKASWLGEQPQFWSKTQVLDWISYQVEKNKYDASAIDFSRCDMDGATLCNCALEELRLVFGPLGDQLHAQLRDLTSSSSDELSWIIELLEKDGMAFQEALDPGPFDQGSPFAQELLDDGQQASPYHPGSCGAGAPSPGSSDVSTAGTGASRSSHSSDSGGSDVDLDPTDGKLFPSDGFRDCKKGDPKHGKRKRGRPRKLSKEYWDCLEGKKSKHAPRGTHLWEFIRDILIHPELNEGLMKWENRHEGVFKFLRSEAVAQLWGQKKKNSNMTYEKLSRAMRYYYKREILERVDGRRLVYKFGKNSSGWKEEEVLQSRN
Method in brief: as §1

CRX = CRX (Homo sapiens, UniProt O43186 1-299); conditions: protein: recombinant; tags: N-terminal GST; dsDNA, one strand shown
Method in brief: as §1

ETV1 = ETV1 (Homo sapiens, UniProt P50549 1-477); conditions: protein: recombinant; tags: N-terminal GST; dsDNA, one strand shown
Method in brief: as §1

Sequence of SPIB (Q01892 whole entry): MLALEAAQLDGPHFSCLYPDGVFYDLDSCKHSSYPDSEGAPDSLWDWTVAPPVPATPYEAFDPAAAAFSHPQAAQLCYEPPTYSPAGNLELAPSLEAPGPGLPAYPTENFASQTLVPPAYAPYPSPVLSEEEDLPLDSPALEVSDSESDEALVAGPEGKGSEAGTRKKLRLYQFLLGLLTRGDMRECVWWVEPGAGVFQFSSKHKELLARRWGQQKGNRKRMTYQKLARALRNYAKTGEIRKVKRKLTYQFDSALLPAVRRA
Sequence of HSF1 (Q00613 whole entry): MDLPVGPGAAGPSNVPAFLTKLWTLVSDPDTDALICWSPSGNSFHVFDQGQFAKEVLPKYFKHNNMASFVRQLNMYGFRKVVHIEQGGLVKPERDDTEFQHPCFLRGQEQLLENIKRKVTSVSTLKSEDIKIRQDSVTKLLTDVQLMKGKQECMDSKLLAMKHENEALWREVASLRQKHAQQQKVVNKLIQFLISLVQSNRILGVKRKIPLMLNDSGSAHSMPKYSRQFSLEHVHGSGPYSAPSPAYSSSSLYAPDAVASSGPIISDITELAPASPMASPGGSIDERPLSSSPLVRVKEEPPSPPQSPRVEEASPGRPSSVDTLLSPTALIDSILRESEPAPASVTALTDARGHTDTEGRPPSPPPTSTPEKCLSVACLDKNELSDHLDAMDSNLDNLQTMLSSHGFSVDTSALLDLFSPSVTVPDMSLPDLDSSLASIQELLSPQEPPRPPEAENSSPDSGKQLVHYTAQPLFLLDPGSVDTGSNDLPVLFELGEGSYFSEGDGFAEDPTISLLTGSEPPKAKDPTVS
Sequence of ETV1 (P50549 whole entry): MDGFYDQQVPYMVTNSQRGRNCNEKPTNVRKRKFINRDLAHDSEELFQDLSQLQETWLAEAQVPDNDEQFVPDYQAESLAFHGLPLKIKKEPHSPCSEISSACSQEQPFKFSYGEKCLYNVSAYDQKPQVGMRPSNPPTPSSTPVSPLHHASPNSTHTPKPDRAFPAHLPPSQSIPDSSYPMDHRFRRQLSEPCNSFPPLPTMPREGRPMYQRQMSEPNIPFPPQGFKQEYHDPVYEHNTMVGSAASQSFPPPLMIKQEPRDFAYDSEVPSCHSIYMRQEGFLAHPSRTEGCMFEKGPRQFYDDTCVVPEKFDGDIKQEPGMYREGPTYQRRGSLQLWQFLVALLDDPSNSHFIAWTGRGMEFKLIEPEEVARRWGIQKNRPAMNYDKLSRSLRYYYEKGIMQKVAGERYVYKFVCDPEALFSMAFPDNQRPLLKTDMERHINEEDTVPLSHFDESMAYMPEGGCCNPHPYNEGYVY
Sequence of ELF1 (P32519 whole entry): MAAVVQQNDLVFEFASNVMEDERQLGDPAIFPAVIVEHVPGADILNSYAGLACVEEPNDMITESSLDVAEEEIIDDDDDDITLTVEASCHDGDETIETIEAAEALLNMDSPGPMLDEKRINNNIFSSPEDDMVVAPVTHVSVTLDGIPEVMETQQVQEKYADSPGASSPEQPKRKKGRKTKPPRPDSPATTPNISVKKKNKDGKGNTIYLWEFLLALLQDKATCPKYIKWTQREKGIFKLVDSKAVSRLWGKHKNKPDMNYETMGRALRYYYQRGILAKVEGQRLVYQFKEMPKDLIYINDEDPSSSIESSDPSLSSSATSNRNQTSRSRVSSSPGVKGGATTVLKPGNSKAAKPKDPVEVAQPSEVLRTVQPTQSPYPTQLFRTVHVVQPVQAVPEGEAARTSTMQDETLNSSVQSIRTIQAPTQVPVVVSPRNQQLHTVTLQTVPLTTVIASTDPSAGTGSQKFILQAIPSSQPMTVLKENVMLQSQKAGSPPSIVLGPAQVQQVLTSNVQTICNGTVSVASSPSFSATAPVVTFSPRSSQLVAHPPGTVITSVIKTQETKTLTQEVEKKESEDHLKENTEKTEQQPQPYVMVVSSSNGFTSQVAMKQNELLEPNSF
Sequence of CRX (O43186 whole entry): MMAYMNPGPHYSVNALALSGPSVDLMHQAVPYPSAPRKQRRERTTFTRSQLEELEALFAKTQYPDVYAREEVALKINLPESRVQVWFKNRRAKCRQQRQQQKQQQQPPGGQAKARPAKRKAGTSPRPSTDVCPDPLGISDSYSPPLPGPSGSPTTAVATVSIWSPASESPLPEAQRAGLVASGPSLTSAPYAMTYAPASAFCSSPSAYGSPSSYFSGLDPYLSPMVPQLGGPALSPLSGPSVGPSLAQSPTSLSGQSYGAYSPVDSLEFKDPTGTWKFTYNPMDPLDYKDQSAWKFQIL
Sequence of ELF4 (Q99607 whole entry): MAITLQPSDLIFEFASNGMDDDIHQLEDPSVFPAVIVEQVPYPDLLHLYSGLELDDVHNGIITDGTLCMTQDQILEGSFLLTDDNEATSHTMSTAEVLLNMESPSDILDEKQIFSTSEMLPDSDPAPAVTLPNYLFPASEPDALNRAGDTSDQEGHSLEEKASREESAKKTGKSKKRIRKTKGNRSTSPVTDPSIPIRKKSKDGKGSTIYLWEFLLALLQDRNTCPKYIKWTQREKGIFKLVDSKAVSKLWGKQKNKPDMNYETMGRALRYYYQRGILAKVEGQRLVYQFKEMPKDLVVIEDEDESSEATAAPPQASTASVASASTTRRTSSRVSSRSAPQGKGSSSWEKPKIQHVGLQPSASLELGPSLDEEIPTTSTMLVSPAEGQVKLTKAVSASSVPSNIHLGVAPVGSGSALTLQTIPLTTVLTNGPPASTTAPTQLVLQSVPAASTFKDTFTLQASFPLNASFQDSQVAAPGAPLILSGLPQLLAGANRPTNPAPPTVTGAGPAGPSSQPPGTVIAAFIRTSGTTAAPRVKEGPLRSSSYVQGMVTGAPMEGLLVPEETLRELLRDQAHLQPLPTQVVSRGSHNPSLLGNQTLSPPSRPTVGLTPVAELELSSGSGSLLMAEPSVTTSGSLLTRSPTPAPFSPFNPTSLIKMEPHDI
Sequence of ETV5 (P41161 whole entry): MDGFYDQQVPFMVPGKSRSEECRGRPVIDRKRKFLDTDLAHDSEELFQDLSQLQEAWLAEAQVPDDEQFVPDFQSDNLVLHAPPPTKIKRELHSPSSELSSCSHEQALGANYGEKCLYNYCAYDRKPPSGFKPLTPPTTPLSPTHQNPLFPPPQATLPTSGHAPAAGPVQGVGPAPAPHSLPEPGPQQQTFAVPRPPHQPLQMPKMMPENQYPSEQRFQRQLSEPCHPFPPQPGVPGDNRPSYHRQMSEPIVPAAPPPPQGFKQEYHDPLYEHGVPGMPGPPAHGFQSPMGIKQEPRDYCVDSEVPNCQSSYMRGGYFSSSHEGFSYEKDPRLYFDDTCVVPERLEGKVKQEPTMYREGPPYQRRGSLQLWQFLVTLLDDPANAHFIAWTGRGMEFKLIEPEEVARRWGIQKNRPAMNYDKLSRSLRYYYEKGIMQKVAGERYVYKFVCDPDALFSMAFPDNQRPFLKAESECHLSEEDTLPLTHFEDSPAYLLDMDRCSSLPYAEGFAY

CTTAGC was tested, and the binding signal (FLI1) was 1.22 fold enrichment (6-mer frequency, TF over GST control), the binding signal (ELK1) was 1.17 fold enrichment (6-mer frequency, TF over GST control) and the binding signal (GABPA) was 1.26 fold enrichment (6-mer frequency, TF over GST control). For the same sequence, the binding signal (ERG) was 1.22 fold enrichment (6-mer frequency, TF over GST control), the binding signal (ELF1) was 1.22 fold enrichment (6-mer frequency, TF over GST control) and the binding signal (EHF) was 1.25 fold enrichment (6-mer frequency, TF over GST control). The binding signal (SPI1) was 1.21 fold enrichment (6-mer frequency, TF over GST control), the binding signal (SPIB) was 1.21 fold enrichment (6-mer frequency, TF over GST control) and the binding signal (ELK3) was 1.22 fold enrichment (6-mer frequency, TF over GST control). The binding signal (FEV) was 1.12 fold enrichment (6-mer frequency, TF over GST control), the binding signal (ETV5) was 1.18 fold enrichment (6-mer frequency, TF over GST control) and the binding signal (HSF1) was 1.47 fold enrichment (6-mer frequency, TF over GST control). For the same sequence, the binding signal (SPIC) was 1.35 fold enrichment (6-mer frequency, TF over GST control), the binding signal (ELF4) was 1.28 fold enrichment (6-mer frequency, TF over GST control) and the binding signal (ELK4) was 1.21 fold enrichment (6-mer frequency, TF over GST control). For the same sequence, the binding signal (ETV2) was 1.3 fold enrichment (6-mer frequency, TF over GST control), the binding signal (ELF3) was 1.07 fold enrichment (6-mer frequency, TF over GST control) and the binding signal (CRX) was 2.17 fold enrichment (6-mer frequency, TF over GST control). For the same sequence, the binding signal (ETV1) was 1.24 fold enrichment (6-mer frequency, TF over GST control).
